Bioassay records from PubChem BioAssay.
A selection: hits, their analogues and other compounds. The true share with any hit is near 1.2%.
SRC3 inh – SRC3 coactivator transcriptional activity inhibitors, primary screen, cell-based, luminescence; Nuclear receptor coactivator 3 (Homo sapiens), Q9Y6Q9; HEK293 GAL4-SRC3 luciferase reporter; inhibition, % at 3.6 µM; 0.17% of 360,000 active;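 active = inhibition above a per-campaign cutoff, the mean of all compounds plus 3 SD, cut at about 60% in these data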;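 also: 0% = DMSO-treated cells and 100% = gossypol-treated cells at 36 µM; higher means less SRC3-driven luciferase light from the GAL4 reporter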
Efflux pump mplx – inhibitors of Candida efflux pumps in yeast, primary screen, S. cerevisiae, Nile Red, multiplex; S. cerevisiae Candida pump triplex; 0.44% of 330,000 active; inhibition, % at 10 µM;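 active = plate passing quality check with inhibition over a set limit, or well fluorescence over plate mean plus 4 SD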;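 also: Nile Red retained in pooled yeast measured as flow cytometry median fluorescence; 0% = buffer negative control and 100% = Enniatin B positive control; higher means more Nile Red kept so more efflux inhibition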
NR5A2 inv ag – LRH-1 (NR5A2) inverse agonists, primary screen, cell-based, luminescence, HEK293T, StAR-luciferase reporter; LRH-1 transfected, 24 h; 0.13% of 360,000 active; inhibition, % at 3.6 µM; Nuclear receptor subfamily 5 group A member 2 (Homo sapiens), O00482;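 active = inhibition above the mean inhibition of all tested compounds plus 3 SD, cut at about 73% in these data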;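 also: 0% = DMSO wells and 100% = reporter-only cells lacking LRH-1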
NCOA1 inh – SRC1 coactivator transcriptional activity inhibitors, primary screen, cell-based, luminescence. Nuclear receptor coactivator 1 (Homo sapiens), Q15788. HEK293 GAL4-SRC1 luciferase reporter. inhibition, % at 3.6 µM. 0.12% of 360,000 active. AID 588354, 2011;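 active = inhibition above the campaign mean plus 3 SD, with each screening campaign given its own cutoff, cut at about 60% in these data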;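 also: 0% = DMSO treated cells and 100% = gossypol at 36 µM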
NCOA2 inhibitor – inhibition of GAL4-SRC2 driven luciferase reporter, primary screen, SRC2 inhibitor project, cell-based, luminescence. HEK293 GAL4-SRC2 luciferase reporter. 0.17% of 370,000 active. inhibition, % at 9 µM. Nuclear receptor coactivator 2 (Homo sapiens), Q15596;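 active = inhibition above the mean inhibition of all tested compounds plus 3 SD, set per campaign, cut at about 52% in these data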;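 also: 0% = DMSO treated cells and 100% = cells given Gossypol at 36 µM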
NR2F2 inh – NR2F2 transcriptional activity inhibitors, primary screen, cell-based, luciferase reporter, HEK293T, luminescence; COUP transcription factor 2 (Homo sapiens), P24468; HEK293T NGFI-A luciferase reporter; inhibition, % at 8.6 µM; 0.7% of 370,000 active; AID 686940, 2013;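 active = inhibition above a per-plate cutoff, mean inhibition of test wells between control levels plus 3 SD, cut at about 38% in these data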;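 also: cells cotransfected with COUP-TFII expression vector driving the NGFI-A reporter; 0% = median of COUP-TF2 test wells and 100% = reporter-only cells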
Target sequence (P24468 whole entry, looked up): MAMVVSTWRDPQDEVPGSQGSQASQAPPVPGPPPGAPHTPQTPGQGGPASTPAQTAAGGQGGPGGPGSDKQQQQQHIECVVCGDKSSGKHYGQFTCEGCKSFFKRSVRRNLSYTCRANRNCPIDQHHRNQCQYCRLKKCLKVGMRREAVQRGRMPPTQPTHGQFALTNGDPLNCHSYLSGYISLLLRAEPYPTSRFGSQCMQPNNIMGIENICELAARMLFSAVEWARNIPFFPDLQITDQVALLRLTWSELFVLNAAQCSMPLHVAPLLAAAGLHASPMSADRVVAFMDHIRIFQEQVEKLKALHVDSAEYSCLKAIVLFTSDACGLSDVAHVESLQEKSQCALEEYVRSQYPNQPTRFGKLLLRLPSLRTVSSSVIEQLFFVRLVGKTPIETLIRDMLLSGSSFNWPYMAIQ
Gal4-VP16 ctr – Gal4-VP16 luciferase reporter inhibitors, counter-screen for COUP-TFII antagonist project, cell-based, luminescence, HEK293; inhibition, % at 8.5 µM; AID 687007, 2013; shares compounds with NR2F2 inh; 25% of 2,500 active; in the data active = inhibition above about 13%
NR2F2 inh conf – NR2F2 transcriptional activity inhibitors, confirmation, cell-based, luciferase reporter, HEK293, triplicate. HEK293 NGFI-A luciferase reporter, luminescence. shares compounds with NR2F2 inh. inhibition, % at 8.5 µM. 45% of 2,500 active;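 active = mean inhibition over three repeats above a set limit taken from the earlier primary screen, cut at about 38% in these data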;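 also: 100% = cells given the luciferase reporter alone without the COUP-TF2 vector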
Active calls of the source: *; / = not tested or not shown.

SMILES	SRC3 inh	Efflux pump mplx	NR5A2 inv ag	NCOA1 inh	NCOA2 inhibitor	NR2F2 inh	Gal4-VP16 ctr	NR2F2 inh conf
CC(C)(C)c1ccc(C(=O)NCCOc2ccccc2F)cc1	33	0	29	38	40	53*	-23	46*
CCOc1ccc(/C=C2/SC(=S)N(CCC(=O)Nc3ccc(C(=O)O)cc3)C2=O)cc1	5	0	5	-1	-6	2	/	/
CC(C)C[C@@H](CO)NC(=O)CC[C@H](NC(=O)OC(C)(C)C)C(=O)N(Cc1ccccc1)Cc1ccccc1	-5	0	22	-7	13	11	/	/
CCn1nc(C)c(CNC(=O)c2ccc(OC3CCN(Cc4ccccn4)CC3)cc2)c1C	26	0	27	-1	8	58*	16*	66*
COc1ccc(CN2CCN(C(=O)c3ccc(S(=O)(=O)N4CCCCCC4)cc3)CC2)cc1F	20	/	28	13	-37	53*	-5	32
CC(NC(=O)c1ccc(Cl)s1)C1CCCO1 (centres undefined)	-8	0	-4	-15	2	11	/	/
CCOC(=O)c1c(C)[nH]c(C(=O)OCC(=O)NCc2ccc(F)cc2)c1C	-20	0	7	-7	-36	-6	/	/
O=C(Nc1ccc(Cl)cc1)/C(=C/c1cccc(O)c1)c1nc2ccccc2s1	27	-1	53	6	55*	66*	40*	54*
CC(C)(C)c1ccc(-n2ncc3c2CCCC3NC(=O)CCC2=NNC(=O)CC2)cc1 (centres undefined)	19	/	32	4	24	39*	-12	-1
Cc1cc(S(=O)(=O)c2ccc(Cl)cc2)nc(S(=O)(=O)c2ccc(Cl)cc2)c1C#N	-11	/	-7	-114	15	45*	56*	62*
O=C(c1ccccc1)N1CCN(C(=O)N2CCOCC2)CC1	10	0	-4	4	19	6	/	/
CCCOc1ccc(C(=O)Nc2cccnc2)cc1	-105	0	-98	-96	-39	-24	/	/
O=C(CC1CS(=O)(=O)CC1CC(=O)Nc1ccc2c(c1)OCCO2)Nc1ccc2c(c1)OCCO2 (centres undefined)	61	0	44	54	34	69*	-7	30
Cn1c(=O)[nH]c(=O)c2c1nc(NCCCn1ccnc1)n2CCOc1ccccc1	-18	0	6	8	-18	-3	/	/
C=C(C)Cn1c(N2CCN(c3ccc(OC)cc3)CC2)nc2c1c(=O)n(C)c(=O)n2C	14	0	11	4	-3	41*	3	15
Cc1cc(C)c(S(=O)(=O)c2ccc(Cl)cc2)c(Cl)n1	23	0	-10	8	-6	-14	/	/
CC(=O)Nc1ccc(NC(=O)c2csc([C@@H]3C[C@H](O)[C@@H](CO)O3)n2)cc1	-8	/	11	-1	-14	-5	/	/
Cc1ccc(C)c(C(=O)OCC(=O)Nc2cccc(S(=O)(=O)N3CCCCC3)c2)c1	2	1	2	-2	11	43*	3	30
COc1ccc(C(=O)Nc2ccc(Cl)c(S(=O)(=O)Nc3ccccc3OC)c2)cc1	17	0	20	15	25	63*	9	67*
Cc1cccn2c(=O)c3cc(C(=O)N4CCCCC4)sc3nc12	-44	0	-9	-13	-14	-8	/	/
COc1cc(C=C2C(=O)c3ccccc3C2=O)ccc1O	24	0	5	5	-43	-17	/	/
Cc1ccc(NC(=O)c2ccc(OCc3c(C)noc3C)cc2)cc1C	1	0	-1	-12	8	38*	-45	-9
Cc1ccc(Oc2ccc(OCC(=O)Nc3ccncc3)cc2)cc1	32	0	61	40	29	72*	19*	74*
COc1cc(NC(=O)c2cccs2)c(C(=O)OCC(=O)c2cc(C)n(-c3ccccc3)c2C)cc1OC	27	-2	2	11	57*	65*	18*	37
CN(C)CCN1CCN(C(c2ccnc3ccccc23)c2nnnn2-c2ccc3c(c2)OCCO3)CC1 (centres undefined)	/	/	-4	/	-15	6	/	/
SMILES	SRC3 inh	Efflux pump mplx	NR5A2 inv ag	NCOA1 inh	NCOA2 inhibitor	NR2F2 inh	Gal4-VP16 ctr	NR2F2 inh conf
CCN(CC)c1ccc2cc(-c3nnc(-c4ccccc4)o3)c(=O)oc2c1	-110	0	-153	-127	-54	-11	/	/
O=C(COC(=O)c1ccccc1)NCC1COc2ccccc2O1 (centres undefined)	-14	/	0	9	-5	8	/	/
CC1CCC(C(C)C)C(OC(=O)Cn2c(-c3ccccc3)[n+](C)c3ccccc32)C1 (centres undefined)	79*	0	75*	58	39	57*	14*	38*
COc1ccc(/C=C(\NC(=O)c2ccccc2)C(=O)N2CCN(C)CC2)cc1OC	-15	0	13	-27	-11	-7	/	/
CC(=NCc1ccco1)c1c(C)[nH]n(-c2nc3ccccc3s2)c1=O	20	0	3	12	46	62*	-125	-23
Cc1ccc(S(=O)(=O)NCc2ccc(C(=O)N3CCN(Cc4ccccc4)CC3)cc2)cc1	16	0	20	19	16	48*	-3	22
CC(C)Cn1c(N)c(C(=O)COC(=O)CC23CC4CC(CC(C4)C2)C3)c(=O)n(C)c1=O	-4	0	40	24	12	45*	13	57*
COc1ccc(N(CN2C(=O)c3ccccc3C2=O)C(=O)COc2ccc(Cl)cc2Cl)cc1	1	0	1	5	-26	8	/	/
COCCn1c(C)c(C)c2c(NCCc3ccccc3)ncnc21	26	0	23	23	12	47*	10	64*
CC(=O)Nc1ccc(OCC(=O)Nc2ccc(Cl)c(S(=O)(=O)N3CCOCC3)c2)cc1	28	0	35	26	34	65*	7	44*
CC1CCc2nc(N)c(C#N)c(-c3cccnc3)c2C1 (centres undefined)	63*	0	41	72*	39	52*	14*	24
Cc1ccc(NC(=O)c2cccc(NC(=O)CCC(=O)O)c2)cc1C	14	0	-6	-11	15	17	/	/
CNS(=O)(=O)c1cccc(C(=O)OCC(=O)c2cc(C)n(CC3CCCO3)c2C)c1 (centres undefined)	-20	0	-27	-32	-48	20	/	/
